{
  "source": "PubChem BioAssay (NCATS)",
  "note": "Records with an inconclusive call do not appear. Where a call stands in place of a potency, no number is given. Activity calls are given as the source filed them. Calls come from the whole dose curve.",
  "data": [
    {"test": "Primary qHTS for inhibitors of SARS-S pseudo-typed particle cell entry (AID 1479145); note: nearly all actives have a fitted effect of over 45% in size; note: potency is the fitted concentration of half-maximal effect", "details": "SARS-S pseudotyped particle cell entry, luciferase reporter; series mostly up to 57.1 µM", "values": [
      {"smiles": "CC(C)(C)c1ccc(C(O)CCCN2CCC(C(O)(c3ccccc3)c3ccccc3)CC2)cc1", "note": "(stereo unspecified)", "Potency": "inactive"},
      {"smiles": "CCOC(=O)C1=C[C@]2(CC)CCCN3CCc4c(n1c1ccccc41)[C@@H]32", "Potency": "inactive"},
      {"smiles": "CC(C)=CCC/C(C)=C/CC/C(C)=C/C(=O)OCC(=O)[C@@]1(O)CC[C@H]2[C@@H]3CCC4=CC(=O)C=C[C@]4(C)[C@H]3[C@@H](O)C[C@@]21C", "Potency": "inactive"},
      {"smiles": "CCCC(=O)O[C@]1(C(=O)CCl)[C@@H](C)C[C@H]2[C@@H]3CCC4=CC(=O)C=C[C@]4(C)[C@@]3(F)C(=O)C[C@@]21C", "Potency": "inactive"},
      {"smiles": "CCCCCCc1ccc(O)cc1O", "Potency": "inactive"},
      {"smiles": "CN(C)c1ccc(C(=C2C=CC(=[N+](C)C)C=C2)c2ccc(N(C)C)cc2)cc1", "Potency": "1 µM (active)"},
      {"smiles": "CN1C[C@H](C(=O)N[C@]2(C)O[C@@]3(O)[C@@H]4CCCN4C(=O)[C@H](Cc4ccccc4)N3C2=O)C[C@@H]2c3cccc4[nH]cc(c34)C[C@H]21", "Potency": "inactive"},
      {"smiles": "CCCCOc1cc(C(=O)OCCN(CC)CC)ccc1N", "Potency": "inactive"},
      {"smiles": "N=C(N)c1ccc2cc(OC(=O)c3ccc(N=C(N)N)cc3)ccc2c1", "Potency": "inactive"},
      {"smiles": "CNC[C@H](O)c1ccc(O)c(O)c1", "Potency": "inactive"},
      {"smiles": "C1CCC(C(CC2CCCCN2)C2CCCCC2)CC1", "note": "(stereo unspecified)", "Potency": "25.1 µM (active)"},
      {"smiles": "CC[C@H](c1ccc(O)cc1)[C@@H](CC)c1ccc(O)cc1", "Potency": "inactive"},
      {"smiles": "CCN(CC)CCCN(c1ccccc1)C1Cc2ccccc2C1", "Potency": "17.8 µM (active)"},
      {"smiles": "CCN(CCCCOC(=O)c1ccc(OC)c(OC)c1)C(C)Cc1ccc(OC)cc1", "note": "(stereo unspecified)", "Potency": "11.2 µM (active)"},
      {"smiles": "CCN(CC)CC(=O)OCC(=O)[C@@]1(O)CC[C@H]2[C@@H]3CCC4=CC(=O)CC[C@]4(C)[C@H]3[C@@H](O)C[C@@]21C", "Potency": "inactive"},
      {"smiles": "Oc1ccc(O)cc1", "Potency": "inactive"},
      {"smiles": "Cc1cc2nc3ccc(=[N+](C)C)cc-3sc2cc1N", "Potency": "14.1 µM (active)"},
      {"smiles": "CC(=O)[C@H]1CC[C@H]2[C@@H]3CC=C4C[C@@H](O)CC[C@]4(C)[C@H]3CC[C@]12C", "Potency": "inactive"},
      {"smiles": "NC(=O)c1ncn([C@@H]2O[C@H](CO)[C@@H](O)[C@H]2O)c1N", "Potency": "inactive"},
      {"smiles": "CN1CCCC(CC2c3ccccc3Sc3ccccc32)C1", "note": "(stereo unspecified)", "Potency": "20 µM (active)"},
      {"smiles": "CCOC(=O)Cn1cccc1-c1nc(-c2ccc(OC)cc2)c(-c2ccc(OC)cc2)s1", "Potency": "14.1 µM (active)"},
      {"smiles": "COc1ccc(-c2cc(C(F)F)nn2-c2ccc(S(N)(=O)=O)cc2)cc1F", "Potency": "inactive"},
      {"smiles": "COc1ccc2[nH]c(S(=O)Cc3ncc(C)c(OC)c3C)nc2n1", "note": "(stereo unspecified)", "Potency": "20 µM (active)"},
      {"smiles": "COc1cc(C(=O)OCCCN2CCCN(CCCOC(=O)c3cc(OC)c(OC)c(OC)c3)CC2)cc(OC)c1OC", "Potency": "11.2 µM (active)"},
      {"smiles": "O=C(Nc1ccc([N+](=O)[O-])cc1Cl)c1cc(Cl)ccc1O", "Potency": "0.501 µM (active)"},
      {"smiles": "CC(C)C(=O)Nc1cccc(C2CN3CCSC3=N2)c1", "note": "(stereo unspecified)", "Potency": "inactive"},
      {"smiles": "CCCCOc1cc(C(=O)NCCN(CC)CC)c2ccccc2n1", "Potency": "14.1 µM (active)"},
      {"smiles": "OC[C@H]1O[C@@H](n2cnc3c(=S)nc[nH]c32)[C@H](O)[C@@H]1O", "Potency": "inactive"},
      {"smiles": "COc1ccc(-c2nc3ccc(C4=NNC(=O)CC4C)cc3[nH]2)cc1", "note": "(stereo unspecified)", "Potency": "inactive"},
      {"smiles": "CCOC(=O)C1=C(C)NC(C)=C(C(=O)OCC)C1c1ccccc1/C=C/C(=O)OC(C)(C)C", "Potency": "inactive"},
      {"smiles": "COc1ccc(-n2nc(CCC(=O)N(C)O)cc2-c2ccc(Cl)cc2)cc1", "Potency": "inactive"},
      {"smiles": "CN(C)c1ccc(C(=C2C=CC(=[N+](C)C)C=C2)c2ccccc2)cc1", "Potency": "2.24 µM (active)"},
      {"smiles": "CC(C)[C@@H]1CC[C@@H](C)CC1=O", "Potency": "inactive"},
      {"smiles": "FC(F)(F)C(F)(F)C(F)(F)C(F)(F)C(F)(F)C(F)(F)C(F)(F)C(F)(F)Br", "Potency": "inactive"},
      {"smiles": "CCN(CCCc1ccccc1)CCCc1ccccc1", "Potency": "inactive"},
      {"smiles": "C[N+]1(CC2COC(c3ccccc3)(C3CCCCC3)O2)CCCCC1", "note": "(stereo unspecified)", "Potency": "inactive"},
      {"smiles": "O=C(O)CNC(=O)c1ccccc1I", "Potency": "inactive"},
      {"smiles": "CCC(CN)=C(c1ccccc1)c1ccccc1", "Potency": "inactive"},
      {"smiles": "O=C(O)c1cccc(-c2noc(-c3ccccc3F)n2)c1", "Potency": "inactive"}
    ]},
    {"test": "Primary qHTS for Huh7 cytotoxicity: counterscreen for inhibitors of MERS-S pseudotyped particle cell entry (AID 1479147)", "details": "cell viability read-out; series mostly up to 57.1 µM", "values": [
      {"smiles": "CC(C)(C)c1ccc(C(O)CCCN2CCC(C(O)(c3ccccc3)c3ccccc3)CC2)cc1", "note": "(stereo unspecified)", "Potency": "inactive"},
      {"smiles": "CCOC(=O)C1=C[C@]2(CC)CCCN3CCc4c(n1c1ccccc41)[C@@H]32", "Potency": "inactive"},
      {"smiles": "CCCC(=O)O[C@]1(C(=O)CCl)[C@@H](C)C[C@H]2[C@@H]3CCC4=CC(=O)C=C[C@]4(C)[C@@]3(F)C(=O)C[C@@]21C", "Potency": "inactive"},
      {"smiles": "CN1C[C@H](C(=O)N[C@]2(C)O[C@@]3(O)[C@@H]4CCCN4C(=O)[C@H](Cc4ccccc4)N3C2=O)C[C@@H]2c3cccc4[nH]cc(c34)C[C@H]21", "Potency": "inactive"},
      {"smiles": "N=C(N)c1ccc2cc(OC(=O)c3ccc(N=C(N)N)cc3)ccc2c1", "Potency": "inactive"},
      {"smiles": "CC[C@H](c1ccc(O)cc1)[C@@H](CC)c1ccc(O)cc1", "Potency": "inactive"},
      {"smiles": "CCN(CCCCOC(=O)c1ccc(OC)c(OC)c1)C(C)Cc1ccc(OC)cc1", "note": "(stereo unspecified)", "Potency": "inactive"},
      {"smiles": "CCN(CC)CC(=O)OCC(=O)[C@@]1(O)CC[C@H]2[C@@H]3CCC4=CC(=O)CC[C@]4(C)[C@H]3[C@@H](O)C[C@@]21C", "Potency": "inactive"},
      {"smiles": "CC(=O)[C@H]1CC[C@H]2[C@@H]3CC=C4C[C@@H](O)CC[C@]4(C)[C@H]3CC[C@]12C", "Potency": "inactive"},
      {"smiles": "NC(=O)c1ncn([C@@H]2O[C@H](CO)[C@@H](O)[C@H]2O)c1N", "Potency": "inactive"},
      {"smiles": "CCOC(=O)Cn1cccc1-c1nc(-c2ccc(OC)cc2)c(-c2ccc(OC)cc2)s1", "Potency": "inactive"},
      {"smiles": "COc1ccc(-c2cc(C(F)F)nn2-c2ccc(S(N)(=O)=O)cc2)cc1F", "Potency": "inactive"},
      {"smiles": "COc1ccc2[nH]c(S(=O)Cc3ncc(C)c(OC)c3C)nc2n1", "note": "(stereo unspecified)", "Potency": "inactive"},
      {"smiles": "COc1cc(C(=O)OCCCN2CCCN(CCCOC(=O)c3cc(OC)c(OC)c(OC)c3)CC2)cc(OC)c1OC", "Potency": "inactive"},
      {"smiles": "CC(C)C(=O)Nc1cccc(C2CN3CCSC3=N2)c1", "note": "(stereo unspecified)", "Potency": "inactive"},
      {"smiles": "CCOC(=O)C1=C(C)NC(C)=C(C(=O)OCC)C1c1ccccc1/C=C/C(=O)OC(C)(C)C", "Potency": "inactive"},
      {"smiles": "CC(C)[C@@H]1CC[C@@H](C)CC1=O", "Potency": "inactive"},
      {"smiles": "FC(F)(F)C(F)(F)C(F)(F)C(F)(F)C(F)(F)C(F)(F)C(F)(F)C(F)(F)Br", "Potency": "inactive"},
      {"smiles": "CCN(CCCc1ccccc1)CCCc1ccccc1", "Potency": "inactive"},
      {"smiles": "C[N+]1(CC2COC(c3ccccc3)(C3CCCCC3)O2)CCCCC1", "note": "(stereo unspecified)", "Potency": "inactive"},
      {"smiles": "O=C(O)CNC(=O)c1ccccc1I", "Potency": "inactive"},
      {"smiles": "CCC(CN)=C(c1ccccc1)c1ccccc1", "Potency": "inactive"}
    ]}
  ]
}
